Results on nine molecules are retold here after PubChem BioAssay (NCI).

A short description of assay [1]: NCI Yeast Anticancer Drug Screen. Data for the rad50 strain (AID 155).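 Further: 0% = growth of vehicle-only cultures of the same strain.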 The conditions noted are these: S. cerevisiae rad50 strain growth inhibition, hits give high values. Put shortly: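 Cells are treated with compound, grown, and their growth is then scored against vehicle-only cultures of the same repair-deficient yeast strain.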
Assay [2] in a line: NCI Yeast Anticancer Drug Screen. Data for the mec2-1 strain (AID 157). The conditions noted are these: S. cerevisiae mec2-1 strain, hits give high values. Put shortly:
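Readout is yeast growth inhibition, normalised to vehicle-treated controls, in the mec2-1 strain exposed to compound.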

Assay [3] can be described thus: NCI Yeast Anticancer Drug Screen. Data for the sgs1 mgt1 strain (AID 161).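 Further: 0% = growth of cultures given vehicle only.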 The following applies: S. cerevisiae sgs1 mgt1 strain, hits give high values. Put shortly:
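Percent growth inhibition was derived by comparing compound-exposed mutant yeast with vehicle-exposed cultures. The strain carries alterations in DNA damage repair.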

The nature of assay [4]: NCI Yeast Anticancer Drug Screen. Data for the cln2 rad14 strain (AID 165).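 Further: 0% = growth equal to vehicle treated cultures.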 The following applies: S. cerevisiae cln2 rad14 strain, hits give high values. The procedure, abridged: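 Relative to vehicle controls, growth inhibition of compound-treated cln2 rad14 yeast was recorded.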
The nature of assay [5]: NCI Yeast Anticancer Drug Screen. Data for the bub3 strain (AID 167). The conditions noted are these: S. cerevisiae bub3 mutant strain, hits give high values. Put shortly: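 Part of a panel of yeast mutants defective in DNA damage repair or cell cycle regulation. Each strain is grown with compound, and inhibition is calculated relative to solvent-treated cultures.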
Assay [6] is described as follows: NCI Yeast Anticancer Drug Screen. Data for the mlh1 rad18 strain (AID 175). The following applies: S. cerevisiae mlh1 rad18 strain growth inhibition, hits give high values. The procedure, abridged: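 Test agents were incubated with a yeast strain of defined genotype (DNA damage repair defect). Inhibition of growth was derived by comparison with vehicle-exposed cultures.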

[7] abbreviates: at 5.0 µM (retest, dose inferred, filed as 0.5).
Setting [8] is: at 50.0 µM (retest, dose inferred, filed as 5.0).

About 79,000 compounds went through this panel and 15% of them were active in at least one assay; those are over-represented in the sample as a whole. Values without a mark were called inactive. Calls of active or inactive are those of the source. No stated cut-off is given here; in the data, active means growth inhibition above about 70%; inactive means the rest.

For `FC(F)(F)c1nc2ccc(SSc3ccc4nc(C(F)(F)F)[nH]c4c3)cc2[nH]1`, the growth inhibition is -8% in assay [1] (setting [7]); 17% in assay [1] (setting [8]); 96% (active) in assay [1] (at 50.0 µM); 13% in assay [2] (setting [7]); 20% in assay [2] (setting [8]); 93.8% (active) in assay [2] (at 50.0 µM). The growth inhibition in assay [3] (setting [7]) is -3%; in assay [3] (setting [8]) it was 12%; in assay [3] (at 50.0 µM) it was 96.6% (active); in assay [4] (setting [7]), 8%; in assay [4] (setting [8]), -32%; in assay [4] (at 50.0 µM), 92.3% (active). For the same molecule, the growth inhibition in assay [5] (setting [7]) was 1%; in assay [5] (setting [8]), 14%; in assay [5] (at 50.0 µM) it was 95.5% (active); in assay [6] (setting [7]), 2%; in assay [6] (setting [8]) it was -6%; in assay [6] (at 50.0 µM), 97.2% (active).
On to `CCCN1CN(c2ccccc2)C2(CCN(CCCC(=O)c3ccc(F)cc3)CC2)C1=O`, for which the growth inhibition in assay [1] (setting [7]) was 11%; in assay [1] (setting [8]) it was 17%; in assay [1] (at 50.0 µM) it was 35.7%; in assay [2] (setting [7]), 7%; in assay [2] (setting [8]) it was 14%; in assay [2] (at 50.0 µM), -4.4%. Also, the growth inhibition in assay [3] (setting [7]) is -17%; in assay [3] (setting [8]) it was 12%; in assay [3] (at 50.0 µM), 60.5%; in assay [4] (setting [7]), 6%; in assay [4] (setting [8]), 20%; in assay [4] (at 50.0 µM), 15.6%. Besides, the growth inhibition was 4% in assay [5] (setting [7]); 35% in assay [5] (setting [8]); 38.9% in assay [5] (at 50.0 µM); 22% in assay [6] (setting [7]); 30% in assay [6] (setting [8]); 20.4% in assay [6] (at 50.0 µM).
Turning to `O=[N+]([O-])c1ccc2c[n+]3ccccc3cc2c1`, the growth inhibition in assay [1] (setting [7]) is 21%; in assay [1] (setting [8]), 84% (active); in assay [1] (at 50.0 µM) it was 80.3% (active); in assay [2] (setting [7]) it was 4%; in assay [2] (setting [8]), 50%; in assay [2] (at 50.0 µM), 5.3%. In addition, the growth inhibition was 2% in assay [3] (setting [7]); 56% in assay [3] (setting [8]); 36.2% in assay [3] (at 50.0 µM); 1% in assay [4] (setting [7]); 43% in assay [4] (setting [8]); -17.4% in assay [4] (at 50.0 µM). The growth inhibition in assay [5] (setting [7]) is -5%; in assay [5] (setting [8]), 56%; in assay [5] (at 50.0 µM) it was 3.8%; in assay [6] (setting [7]), 12%; in assay [6] (setting [8]) it was 86% (active); in assay [6] (at 50.0 µM), 62%.
On to `CC1CCOC(=O)/C=C/C=C/C(=O)OC2CC3OC4C5OC5(C)C(O)CC4(COC(=O)C1O)C2(C)C31CO1` (configuration not stated), for which the growth inhibition in assay [1] (setting [7]) was 16%; in assay [1] (setting [8]), 95% (active); in assay [1] (at 50.0 µM) it was 90.3% (active); in assay [2] (setting [7]), 27%; in assay [2] (setting [8]) it was 90% (active); in assay [2] (at 50.0 µM), 92% (active). Further, the growth inhibition in assay [3] (setting [7]) was 21%; in assay [3] (setting [8]), 95% (active); in assay [3] (at 50.0 µM), 91.5% (active); in assay [4] (setting [7]), 42%; in assay [4] (setting [8]), 97% (active); in assay [4] (at 50.0 µM), 89.5% (active). Also, the growth inhibition in assay [5] (setting [7]) was 18%; in assay [5] (setting [8]), 95% (active); in assay [5] (at 50.0 µM) it was 89.2% (active); in assay [6] (setting [7]), 17%; in assay [6] (setting [8]) it was 94% (active); in assay [6] (at 50.0 µM), 89.4% (active).
As to `C=C1C(C)C2C(Cc3ccccc3)NC(=O)C23C(OC(C)=O)C=CC(C)(O)C(=O)C(C)C/C=C/C3C1O` (configuration not stated), the growth inhibition in assay [1] (setting [7]) was 72% (active); in assay [1] (setting [8]) it was 96% (active); in assay [1] (at 50.0 µM), 88.8% (active); in assay [2] (setting [7]), 57%; in assay [2] (setting [8]), 96% (active); in assay [2] (at 50.0 µM), 90.1% (active). For the same molecule, the growth inhibition in assay [3] (setting [7]) is 58%; in assay [3] (setting [8]) it was 97% (active); in assay [3] (at 50.0 µM), 89.2% (active); in assay [4] (setting [7]), 80% (active); in assay [4] (setting [8]), 96% (active); in assay [4] (at 50.0 µM) it was 85.2% (active). Moreover, the growth inhibition in assay [5] (setting [7]) is 71% (active); in assay [5] (setting [8]) it was 98% (active); in assay [5] (at 50.0 µM) it was 84% (active); in assay [6] (setting [7]), 80% (active); in assay [6] (setting [8]), 96% (active); in assay [6] (at 50.0 µM) it was 84.1% (active).
As to `CC12CCC(C)(c3cc(O)c(O)cc31)c1cc(O)c(O)cc12`, the growth inhibition in assay [1] (setting [7]) is -4%; in assay [1] (setting [8]) it was 4%; in assay [1] (at 50.0 µM) it was 52.3%; in assay [2] (setting [7]), -1%; in assay [2] (setting [8]), -1%; in assay [2] (at 50.0 µM), 31.4%. Besides, the growth inhibition was -1% in assay [3] (setting [7]); 4% in assay [3] (setting [8]); 37% in assay [3] (at 50.0 µM); 2% in assay [4] (setting [7]); 19% in assay [4] (setting [8]); 57.5% in assay [4] (at 50.0 µM). Further, the growth inhibition was 4% in assay [5] (setting [7]); 33% in assay [5] (setting [8]); 43.9% in assay [5] (at 50.0 µM); -1% in assay [6] (setting [7]); 22% in assay [6] (setting [8]); 70.1% (active) in assay [6] (at 50.0 µM).
Consider `OC(c1ccc(Cl)cc1)C(Cl)(Cl)Cl` (configuration not stated), for which the growth inhibition in assay [1] (setting [7]) was 6%; in assay [1] (setting [8]), 98% (active); in assay [1] (at 50.0 µM) it was 97.6% (active); in assay [2] (setting [7]), 0%; in assay [2] (setting [8]) it was 98% (active); in assay [2] (at 50.0 µM), 96.8% (active). Further, the growth inhibition was -1% in assay [3] (setting [7]); 35% in assay [3] (setting [8]); 81.2% (active) in assay [3] (at 50.0 µM); 1% in assay [4] (setting [7]); 96% (active) in assay [4] (setting [8]); 77.8% (active) in assay [4] (at 50.0 µM). Also, the growth inhibition is -8% in assay [5] (setting [7]); 99% (active) in assay [5] (setting [8]); 95.3% (active) in assay [5] (at 50.0 µM); 3% in assay [6] (setting [7]); 97% (active) in assay [6] (setting [8]); 97.5% (active) in assay [6] (at 50.0 µM).
As to `C[n+]1[se]nc2cc(C(=O)c3ccccc3)ccc21` (tested in a mixture with another compound), the growth inhibition in assay [1] (setting [7]) is 99% (active); in assay [1] (setting [8]), 99% (active); in assay [1] (at 50.0 µM), 99.3% (active); in assay [2] (setting [7]), 99% (active); in assay [2] (setting [8]) it was 99% (active); in assay [2] (at 50.0 µM), 99.2% (active). In addition, the growth inhibition in assay [3] (setting [7]) is 98% (active); in assay [3] (setting [8]), 99% (active); in assay [3] (at 50.0 µM) it was 99% (active); in assay [4] (setting [7]), 96% (active); in assay [4] (setting [8]), 99% (active); in assay [4] (at 50.0 µM) it was 99% (active). For the same molecule, the growth inhibition is 98% (active) in assay [5] (setting [7]); 99% (active) in assay [5] (setting [8]); 99% (active) in assay [5] (at 50.0 µM); 99% (active) in assay [6] (setting [7]); 99% (active) in assay [6] (setting [8]); 99.3% (active) in assay [6] (at 50.0 µM).
For `CCOc1c(Br)cc(/C=C/[N+](=O)[O-])cc1OC`, the growth inhibition in assay [1] (setting [7]) is 44%; in assay [1] (setting [8]) it was 98% (active); in assay [1] (at 50.0 µM) it was 69.8%; in assay [2] (setting [7]), 61%; in assay [2] (setting [8]) it was 98% (active); in assay [2] (at 50.0 µM), 75.5% (active). The growth inhibition in assay [3] (setting [7]) was 32%; in assay [3] (setting [8]), 98% (active); in assay [3] (at 50.0 µM), 84% (active); in assay [4] (setting [7]) it was 45%; in assay [4] (setting [8]), 92% (active); in assay [4] (at 50.0 µM) it was 77% (active). Further, the growth inhibition in assay [5] (setting [7]) is 61%; in assay [5] (setting [8]), 99% (active); in assay [5] (at 50.0 µM), 79% (active); in assay [6] (setting [7]), 58%; in assay [6] (setting [8]), 98% (active); in assay [6] (at 50.0 µM), 90.5% (active).
